From publication PMC7862700, “An all-to-all approach to the identification of sequence-specific readers for epigenetic DNA modifications on cytosine”

How the values were obtained:
Assay in all cases: DAPPL (digital affinity profiling via proximity ligation, sequencing); 10 mM Tris-HCl pH 7.5, 50 mM NaCl, 1 mM DTT, 4% glycerol, room temperature, 30 min; GST-TFs on glutathione beads, 16-mer random dsDNA library, 0.1% formaldehyde crosslink after washing; high values mean tight binding
FLI1 = molecular target: T1, FLI1 (Homo sapiens, UniProt Q01543 1-452); details: protein: recombinant; tags: N-terminal GST; dsDNA, one strand shown
T1 sequence: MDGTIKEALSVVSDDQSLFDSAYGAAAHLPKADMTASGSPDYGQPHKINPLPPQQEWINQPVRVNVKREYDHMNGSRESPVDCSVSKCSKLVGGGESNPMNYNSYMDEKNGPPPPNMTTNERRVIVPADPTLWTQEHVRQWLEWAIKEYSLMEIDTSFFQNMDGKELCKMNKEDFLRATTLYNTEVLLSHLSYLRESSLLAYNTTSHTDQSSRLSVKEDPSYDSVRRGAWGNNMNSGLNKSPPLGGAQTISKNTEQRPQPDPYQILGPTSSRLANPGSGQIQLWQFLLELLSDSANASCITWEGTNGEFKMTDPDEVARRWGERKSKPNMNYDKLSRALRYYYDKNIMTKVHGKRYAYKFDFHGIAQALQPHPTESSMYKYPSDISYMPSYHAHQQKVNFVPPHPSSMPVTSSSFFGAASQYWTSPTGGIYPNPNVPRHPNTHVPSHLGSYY
How it was run: (§1)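 A tag-only sample was pooled with DNA-barcoded human transcription factors that had been expressed in yeast as GST fusions and captured on glutathione beads. The pools were incubated for 30 min at room temperature with 200 nmole of a random double-stranded 16-mer DNA library in Tris/NaCl/DTT/glycerol buffer, then washed, crosslinked with 0.1% formaldehyde, proximity-ligated (BsaI/T4 ligase, 1 h, 37 °C), PCR-amplified and sequenced on an Illumina NextSeq500. Binding signal is each hexamer's read frequency for a factor divided by its frequency for the tag-only sample.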

ELK1 = molecular target: T2, ELK1 (Homo sapiens, UniProt P19419 1-428); details: protein: recombinant; tags: N-terminal GST; dsDNA, one strand shown
T2 sequence: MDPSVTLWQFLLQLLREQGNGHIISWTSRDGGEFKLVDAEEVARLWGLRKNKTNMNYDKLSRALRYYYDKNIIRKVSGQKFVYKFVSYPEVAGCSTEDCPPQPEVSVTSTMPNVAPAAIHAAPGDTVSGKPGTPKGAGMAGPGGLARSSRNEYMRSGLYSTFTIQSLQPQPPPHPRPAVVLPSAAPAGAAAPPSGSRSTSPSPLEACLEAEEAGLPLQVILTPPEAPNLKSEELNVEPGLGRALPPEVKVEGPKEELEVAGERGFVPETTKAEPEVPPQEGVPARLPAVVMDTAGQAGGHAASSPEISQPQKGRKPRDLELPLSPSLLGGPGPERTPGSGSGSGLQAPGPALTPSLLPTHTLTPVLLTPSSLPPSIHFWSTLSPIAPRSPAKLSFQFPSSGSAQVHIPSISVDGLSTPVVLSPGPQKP
How it was run: as §1

GABPA = molecular target: T3, GABPA (Homo sapiens, UniProt Q06546 1-454); details: protein: recombinant; tags: N-terminal GST; dsDNA, one strand shown
T3 sequence: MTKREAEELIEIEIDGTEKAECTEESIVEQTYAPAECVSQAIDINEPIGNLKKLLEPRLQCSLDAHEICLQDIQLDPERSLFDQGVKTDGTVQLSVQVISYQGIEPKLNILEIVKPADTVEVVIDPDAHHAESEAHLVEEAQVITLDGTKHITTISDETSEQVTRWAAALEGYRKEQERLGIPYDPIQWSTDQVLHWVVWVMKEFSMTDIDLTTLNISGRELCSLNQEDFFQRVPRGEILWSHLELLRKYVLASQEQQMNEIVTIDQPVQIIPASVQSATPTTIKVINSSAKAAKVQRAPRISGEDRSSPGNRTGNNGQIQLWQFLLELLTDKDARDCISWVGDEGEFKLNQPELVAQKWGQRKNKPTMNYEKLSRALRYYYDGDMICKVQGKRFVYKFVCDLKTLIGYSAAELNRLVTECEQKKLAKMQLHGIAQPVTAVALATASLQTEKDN
How it was run: as §1

ERG = molecular target: T4, ERG (Homo sapiens, UniProt P11308 1-479); details: protein: recombinant; tags: N-terminal GST; dsDNA, one strand shown
T4 sequence: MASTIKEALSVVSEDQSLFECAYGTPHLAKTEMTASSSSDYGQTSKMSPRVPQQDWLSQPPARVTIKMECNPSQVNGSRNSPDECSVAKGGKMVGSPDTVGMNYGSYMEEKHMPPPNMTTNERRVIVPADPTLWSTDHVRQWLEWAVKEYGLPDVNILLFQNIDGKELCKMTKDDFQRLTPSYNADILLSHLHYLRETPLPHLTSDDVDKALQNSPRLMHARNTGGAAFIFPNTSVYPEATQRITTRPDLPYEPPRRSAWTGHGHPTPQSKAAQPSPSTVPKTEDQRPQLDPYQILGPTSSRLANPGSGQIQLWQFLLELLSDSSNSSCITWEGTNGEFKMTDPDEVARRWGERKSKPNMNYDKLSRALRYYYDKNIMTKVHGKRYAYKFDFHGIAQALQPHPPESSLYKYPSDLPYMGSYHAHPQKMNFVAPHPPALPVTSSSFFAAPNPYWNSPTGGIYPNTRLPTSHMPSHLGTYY
How it was run: as §1

ELF1 = ELF1 (Homo sapiens, UniProt P32519 1-619); details: protein: recombinant; tags: N-terminal GST; dsDNA, one strand shown
How it was run: as §1

EHF = molecular target: T5, EHF (Homo sapiens, UniProt Q9NZC4 1-300); details: protein: recombinant; tags: N-terminal GST; dsDNA, one strand shown
T5 sequence: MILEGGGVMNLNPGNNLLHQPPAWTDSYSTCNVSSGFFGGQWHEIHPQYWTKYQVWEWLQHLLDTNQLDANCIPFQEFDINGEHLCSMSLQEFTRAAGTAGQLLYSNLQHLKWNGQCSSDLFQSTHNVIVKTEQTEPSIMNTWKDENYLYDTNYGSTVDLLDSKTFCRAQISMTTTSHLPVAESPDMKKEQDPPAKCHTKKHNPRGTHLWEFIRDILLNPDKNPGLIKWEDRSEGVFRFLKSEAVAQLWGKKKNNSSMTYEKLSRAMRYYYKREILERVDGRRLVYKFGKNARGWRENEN
How it was run: as §1

SPI1 = SPI1 (Homo sapiens, UniProt P17947 1-270); details: protein: recombinant; tags: N-terminal GST; dsDNA, one strand shown
How it was run: as §1

SPIB = SPIB (Homo sapiens, UniProt Q01892 1-262); details: protein: recombinant; tags: N-terminal GST; dsDNA, one strand shown
How it was run: as §1

ELK3 = molecular target: T6, ELK3 (Homo sapiens, UniProt P41970 1-407); details: protein: recombinant; tags: N-terminal GST; dsDNA, one strand shown
T6 sequence: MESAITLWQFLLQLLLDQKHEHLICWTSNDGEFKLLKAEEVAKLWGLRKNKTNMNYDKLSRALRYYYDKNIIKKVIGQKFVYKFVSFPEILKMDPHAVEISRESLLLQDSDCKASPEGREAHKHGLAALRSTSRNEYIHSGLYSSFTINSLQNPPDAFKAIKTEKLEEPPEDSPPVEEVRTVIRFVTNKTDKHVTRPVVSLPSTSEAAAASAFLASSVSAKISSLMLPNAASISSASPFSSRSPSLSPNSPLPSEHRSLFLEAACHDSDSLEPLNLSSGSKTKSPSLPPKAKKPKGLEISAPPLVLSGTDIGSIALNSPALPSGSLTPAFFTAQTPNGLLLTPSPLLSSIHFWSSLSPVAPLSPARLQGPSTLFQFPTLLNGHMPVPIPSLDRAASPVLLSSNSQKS
How it was run: as §1

FEV = molecular target: T7, FEV (Homo sapiens, UniProt Q99581 1-238); details: protein: recombinant; tags: N-terminal GST; dsDNA, one strand shown
T7 sequence: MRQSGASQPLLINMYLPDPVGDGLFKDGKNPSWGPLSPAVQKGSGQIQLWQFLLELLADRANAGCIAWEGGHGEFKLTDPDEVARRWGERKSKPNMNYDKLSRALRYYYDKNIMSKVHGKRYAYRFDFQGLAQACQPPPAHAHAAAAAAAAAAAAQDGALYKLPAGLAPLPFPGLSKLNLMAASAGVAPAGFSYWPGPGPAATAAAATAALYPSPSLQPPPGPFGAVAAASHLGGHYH
How it was run: as §1

ETV5 = ETV5 (Homo sapiens, UniProt P41161 1-510); details: protein: recombinant; tags: N-terminal GST; dsDNA, one strand shown
How it was run: as §1

HSF1 = HSF1 (Homo sapiens, UniProt Q00613 1-529); details: protein: recombinant; tags: N-terminal GST; chain copies: 3; dsDNA, one strand shown
How it was run: as §1

SPIC = molecular target: T8, SPIC (Homo sapiens, UniProt Q8N5J4 1-248); details: protein: recombinant; tags: N-terminal GST; dsDNA, one strand shown
T8 sequence: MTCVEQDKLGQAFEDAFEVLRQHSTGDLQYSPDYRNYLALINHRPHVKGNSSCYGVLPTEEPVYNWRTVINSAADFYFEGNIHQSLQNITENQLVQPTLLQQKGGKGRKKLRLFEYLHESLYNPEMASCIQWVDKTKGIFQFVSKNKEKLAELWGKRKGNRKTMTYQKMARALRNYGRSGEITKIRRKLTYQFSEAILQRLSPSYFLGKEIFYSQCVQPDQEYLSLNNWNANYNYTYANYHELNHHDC
How it was run: as §1

ELF4 = ELF4 (Homo sapiens, UniProt Q99607 1-663); details: protein: recombinant; tags: N-terminal GST; dsDNA, one strand shown
How it was run: as §1

ELK4 = molecular target: T9, ELK4 (Homo sapiens, UniProt P28324-2 1-405); details: protein: recombinant; tags: N-terminal GST; dsDNA, one strand shown
T9 sequence: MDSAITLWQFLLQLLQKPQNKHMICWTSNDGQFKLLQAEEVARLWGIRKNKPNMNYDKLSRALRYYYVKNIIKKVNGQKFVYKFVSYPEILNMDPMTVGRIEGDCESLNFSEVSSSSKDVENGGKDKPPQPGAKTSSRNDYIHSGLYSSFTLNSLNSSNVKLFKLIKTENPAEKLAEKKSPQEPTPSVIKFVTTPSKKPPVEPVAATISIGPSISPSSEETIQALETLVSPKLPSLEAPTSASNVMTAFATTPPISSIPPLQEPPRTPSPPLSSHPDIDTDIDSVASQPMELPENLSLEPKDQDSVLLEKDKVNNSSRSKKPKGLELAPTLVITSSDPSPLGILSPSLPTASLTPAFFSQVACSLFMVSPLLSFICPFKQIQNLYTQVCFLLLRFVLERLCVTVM
How it was run: as §1

ETV2 = molecular target: T10, ETV2 (Homo sapiens, UniProt O00321 1-342); details: protein: recombinant; tags: N-terminal GST; dsDNA, one strand shown
T10 sequence: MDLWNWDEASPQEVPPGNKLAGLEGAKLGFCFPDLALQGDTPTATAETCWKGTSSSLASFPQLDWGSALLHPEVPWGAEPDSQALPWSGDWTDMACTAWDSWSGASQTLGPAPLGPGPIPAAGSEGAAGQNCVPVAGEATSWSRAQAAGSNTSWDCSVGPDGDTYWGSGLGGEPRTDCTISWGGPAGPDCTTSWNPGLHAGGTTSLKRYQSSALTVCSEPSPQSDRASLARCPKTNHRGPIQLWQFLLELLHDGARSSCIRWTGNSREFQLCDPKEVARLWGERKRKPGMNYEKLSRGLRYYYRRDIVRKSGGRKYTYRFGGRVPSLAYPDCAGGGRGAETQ
How it was run: as §1

ELF3 = molecular target: T11, ELF3 (Homo sapiens, UniProt P78545 1-371); details: protein: recombinant; tags: N-terminal GST; dsDNA, one strand shown
T11 sequence: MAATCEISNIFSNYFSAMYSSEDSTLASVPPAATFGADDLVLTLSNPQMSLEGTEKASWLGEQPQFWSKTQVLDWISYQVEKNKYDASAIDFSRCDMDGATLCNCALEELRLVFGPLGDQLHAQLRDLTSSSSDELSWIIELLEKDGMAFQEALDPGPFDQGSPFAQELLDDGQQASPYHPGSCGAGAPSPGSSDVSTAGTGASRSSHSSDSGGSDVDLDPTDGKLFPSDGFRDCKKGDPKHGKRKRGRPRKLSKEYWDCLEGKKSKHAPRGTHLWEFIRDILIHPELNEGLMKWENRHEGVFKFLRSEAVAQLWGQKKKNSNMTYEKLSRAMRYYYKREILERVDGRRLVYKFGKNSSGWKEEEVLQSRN
How it was run: as §1

CRX = CRX (Homo sapiens, UniProt O43186 1-299); details: protein: recombinant; tags: N-terminal GST; dsDNA, one strand shown
How it was run: as §1

ETV1 = ETV1 (Homo sapiens, UniProt P50549 1-477); details: protein: recombinant; tags: N-terminal GST; dsDNA, one strand shown
How it was run: as §1

Sequence of SPIB (Q01892 whole entry): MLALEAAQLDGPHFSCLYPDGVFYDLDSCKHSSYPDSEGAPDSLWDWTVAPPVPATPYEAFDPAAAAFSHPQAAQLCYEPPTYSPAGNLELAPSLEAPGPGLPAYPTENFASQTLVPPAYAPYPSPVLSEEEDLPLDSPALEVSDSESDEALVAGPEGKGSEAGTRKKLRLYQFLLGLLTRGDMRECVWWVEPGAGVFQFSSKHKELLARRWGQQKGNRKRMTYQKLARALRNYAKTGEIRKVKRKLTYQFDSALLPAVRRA
Sequence of HSF1 (Q00613 whole entry): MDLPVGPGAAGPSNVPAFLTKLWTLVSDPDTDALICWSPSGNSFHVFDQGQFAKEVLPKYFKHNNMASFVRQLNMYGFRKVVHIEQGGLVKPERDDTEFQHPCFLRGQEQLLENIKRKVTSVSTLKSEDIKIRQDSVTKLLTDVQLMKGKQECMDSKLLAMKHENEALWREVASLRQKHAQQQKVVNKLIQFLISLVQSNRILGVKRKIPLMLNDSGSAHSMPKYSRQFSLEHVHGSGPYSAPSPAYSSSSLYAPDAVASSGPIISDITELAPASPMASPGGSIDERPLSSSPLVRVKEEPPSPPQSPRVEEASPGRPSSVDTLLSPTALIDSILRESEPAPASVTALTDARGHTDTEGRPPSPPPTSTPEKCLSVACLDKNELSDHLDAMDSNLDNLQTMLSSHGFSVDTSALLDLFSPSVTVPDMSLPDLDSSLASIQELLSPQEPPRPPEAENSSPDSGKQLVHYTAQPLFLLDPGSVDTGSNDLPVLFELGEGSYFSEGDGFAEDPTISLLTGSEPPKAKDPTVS
Sequence of ELF4 (Q99607 whole entry): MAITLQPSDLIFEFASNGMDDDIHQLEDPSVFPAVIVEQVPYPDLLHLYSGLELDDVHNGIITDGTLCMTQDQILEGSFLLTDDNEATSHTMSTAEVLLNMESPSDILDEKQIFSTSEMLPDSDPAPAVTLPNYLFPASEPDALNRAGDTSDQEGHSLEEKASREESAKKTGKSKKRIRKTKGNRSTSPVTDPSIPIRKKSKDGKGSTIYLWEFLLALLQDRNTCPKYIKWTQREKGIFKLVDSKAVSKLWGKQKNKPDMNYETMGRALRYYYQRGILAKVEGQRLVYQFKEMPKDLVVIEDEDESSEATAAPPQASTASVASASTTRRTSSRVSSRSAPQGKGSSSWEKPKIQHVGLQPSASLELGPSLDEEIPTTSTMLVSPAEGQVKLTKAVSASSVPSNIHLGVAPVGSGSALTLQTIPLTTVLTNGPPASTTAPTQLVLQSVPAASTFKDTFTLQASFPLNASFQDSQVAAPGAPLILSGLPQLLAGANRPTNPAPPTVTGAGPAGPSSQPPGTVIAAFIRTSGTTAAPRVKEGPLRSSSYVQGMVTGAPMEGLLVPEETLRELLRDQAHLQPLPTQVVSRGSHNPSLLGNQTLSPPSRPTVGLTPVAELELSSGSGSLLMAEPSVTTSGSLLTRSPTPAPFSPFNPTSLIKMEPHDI
Sequence of ETV1 (P50549 whole entry): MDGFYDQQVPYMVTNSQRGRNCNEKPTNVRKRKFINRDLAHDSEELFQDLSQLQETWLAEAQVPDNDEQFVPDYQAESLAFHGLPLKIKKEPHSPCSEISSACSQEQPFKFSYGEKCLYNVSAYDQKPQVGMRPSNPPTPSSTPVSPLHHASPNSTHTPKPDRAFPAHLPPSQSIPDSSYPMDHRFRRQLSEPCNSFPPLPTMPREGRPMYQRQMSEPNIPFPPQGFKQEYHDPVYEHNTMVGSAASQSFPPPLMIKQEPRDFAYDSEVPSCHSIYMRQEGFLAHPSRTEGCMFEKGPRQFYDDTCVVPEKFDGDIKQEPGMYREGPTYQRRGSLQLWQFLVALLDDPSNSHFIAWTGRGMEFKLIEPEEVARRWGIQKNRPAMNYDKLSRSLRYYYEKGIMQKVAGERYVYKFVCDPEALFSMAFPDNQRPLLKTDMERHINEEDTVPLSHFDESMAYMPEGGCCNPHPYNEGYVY
Sequence of ELF1 (P32519 whole entry): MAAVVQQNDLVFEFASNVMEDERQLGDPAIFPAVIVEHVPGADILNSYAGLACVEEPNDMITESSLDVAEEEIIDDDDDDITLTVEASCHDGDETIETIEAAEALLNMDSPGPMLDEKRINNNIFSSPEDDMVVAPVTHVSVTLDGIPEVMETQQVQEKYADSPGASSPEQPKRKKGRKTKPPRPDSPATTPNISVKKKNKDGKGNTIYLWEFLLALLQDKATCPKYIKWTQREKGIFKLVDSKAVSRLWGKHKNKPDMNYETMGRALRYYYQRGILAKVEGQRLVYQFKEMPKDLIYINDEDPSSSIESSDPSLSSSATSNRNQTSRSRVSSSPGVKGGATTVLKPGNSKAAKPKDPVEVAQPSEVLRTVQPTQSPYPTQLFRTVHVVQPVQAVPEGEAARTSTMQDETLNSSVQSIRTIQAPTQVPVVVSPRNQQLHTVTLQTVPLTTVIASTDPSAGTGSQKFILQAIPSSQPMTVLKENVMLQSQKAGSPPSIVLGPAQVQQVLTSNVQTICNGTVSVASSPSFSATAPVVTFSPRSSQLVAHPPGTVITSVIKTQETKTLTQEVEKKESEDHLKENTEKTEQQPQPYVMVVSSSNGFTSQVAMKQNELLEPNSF
Sequence of ETV5 (P41161 whole entry): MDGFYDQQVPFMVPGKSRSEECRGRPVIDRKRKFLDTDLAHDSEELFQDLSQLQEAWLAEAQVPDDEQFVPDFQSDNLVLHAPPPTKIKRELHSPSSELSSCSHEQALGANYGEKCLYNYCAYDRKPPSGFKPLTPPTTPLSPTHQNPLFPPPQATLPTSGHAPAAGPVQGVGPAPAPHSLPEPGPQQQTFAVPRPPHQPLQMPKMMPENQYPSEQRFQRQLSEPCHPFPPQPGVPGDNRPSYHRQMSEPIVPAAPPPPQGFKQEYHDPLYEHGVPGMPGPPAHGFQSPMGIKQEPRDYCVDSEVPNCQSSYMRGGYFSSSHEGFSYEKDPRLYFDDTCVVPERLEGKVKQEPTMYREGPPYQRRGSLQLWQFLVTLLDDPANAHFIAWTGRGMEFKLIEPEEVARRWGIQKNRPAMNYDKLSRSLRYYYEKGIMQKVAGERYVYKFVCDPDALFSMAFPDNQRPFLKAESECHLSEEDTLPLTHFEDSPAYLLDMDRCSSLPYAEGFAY
Sequence of CRX (O43186 whole entry): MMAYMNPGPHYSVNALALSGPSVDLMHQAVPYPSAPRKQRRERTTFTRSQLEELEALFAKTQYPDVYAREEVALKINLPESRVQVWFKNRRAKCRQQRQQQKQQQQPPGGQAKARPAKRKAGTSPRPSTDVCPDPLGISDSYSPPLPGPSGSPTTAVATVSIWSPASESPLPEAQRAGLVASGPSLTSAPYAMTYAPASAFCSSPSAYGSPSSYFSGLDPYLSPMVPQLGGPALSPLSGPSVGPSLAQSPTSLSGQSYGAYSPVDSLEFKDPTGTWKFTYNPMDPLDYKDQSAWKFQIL

Sequence: CATGCT
- binding signal (FLI1): 1.33 fold enrichment (6-mer frequency, TF over GST control)
- binding signal (ELK1): 1.2 fold enrichment (6-mer frequency, TF over GST control)
- binding signal (GABPA): 1.21 fold enrichment (6-mer frequency, TF over GST control)
- binding signal (ERG): 1.23 fold enrichment (6-mer frequency, TF over GST control)
- binding signal (ELF1): 1.23 fold enrichment (6-mer frequency, TF over GST control)
- binding signal (EHF): 1.24 fold enrichment (6-mer frequency, TF over GST control)
- binding signal (SPI1): 1.11 fold enrichment (6-mer frequency, TF over GST control)
- binding signal (SPIB): 1.25 fold enrichment (6-mer frequency, TF over GST control)
- binding signal (ELK3): 1.3 fold enrichment (6-mer frequency, TF over GST control)
- binding signal (FEV): 1.22 fold enrichment (6-mer frequency, TF over GST control)
- binding signal (ETV5): 1.13 fold enrichment (6-mer frequency, TF over GST control)
- binding signal (HSF1): 1.13 fold enrichment (6-mer frequency, TF over GST control)
- binding signal (SPIC): 1.34 fold enrichment (6-mer frequency, TF over GST control)
- binding signal (ELF4): 1.15 fold enrichment (6-mer frequency, TF over GST control)
- binding signal (ELK4): 1.3 fold enrichment (6-mer frequency, TF over GST control)
- binding signal (ETV2): 1.35 fold enrichment (6-mer frequency, TF over GST control)
- binding signal (ELF3): 1.27 fold enrichment (6-mer frequency, TF over GST control)
- binding signal (CRX): 1.1 fold enrichment (6-mer frequency, TF over GST control)
- binding signal (ETV1): 1.19 fold enrichment (6-mer frequency, TF over GST control)
